Data: ChEMBL document CHEMBL3988442, “University of Dundee, Small-Polar-MMV Screening Library” (2021)
About 13,000 (27%) of roughly 48,000 compounds showed an effect of 50% or more. This is one part of the list.

These compounds were tested on Wolbachia pipientis (assay: Anti-Wolbachia Cell-Based Screen). Settings: 5 µM.
Format: functional
Design: scale not given: in the data most compounds retested in dose-response had high values

SMILES | Percent Effect
NC(=O)C1CCN(C(=O)c2cc(S(=O)(=O)N3CCCCC3)cs2)CC1 | 2.088%
CCN(CCn1cccn1)Cc1nc(-c2cccc(C)c2)oc1C | -6.378%
CCCNC(=O)CSc1nnc2[nH]c(=O)cc(CC)n12 | -17.32%
COc1cc(OC)c2c(=O)oc(CC(O)CC(C)=O)cc2c1 (centres undefined) | 8.997%
COc1cc(Oc2ncccc2C(F)(F)F)ccc1CN1CCCC1 | 7.614%
Cc1noc(C)c1CN1CCc2ncnc(-c3cnn(C)c3)c2CC1.O=C(O)C(F)(F)F | 103.6%
CCc1ncnc(N(C)CC2CCCCO2)c1F (centres undefined) | 6.222%
COCc1ncn2c1CN(C(=O)c1cccc3cccnc13)CC2.O=C(O)C(F)(F)F | 103%
Cc1noc(C)c1CN1CCN(C(=O)Cn2cncn2)CC1 | -5.281%
CC(C)CN(CC(O)c1ccccc1)C(=O)NC(C)C (centres undefined) | 126.3%
CC(C)N1CCCC2(CCN(C(=O)COCC(F)(F)C(F)F)C2)C1=O (centres undefined) | -9.489%
CN(CCc1ccccn1)S(=O)(=O)N1CCCC1c1ccco1 (centres undefined) | 10.93%
Cc1noc(C)c1CC(=O)OCc1nc(N)c2ccccc2n1 | -18.91%
Cc1n[nH]c(C2CN(Cc3csc(C4CCCCC4)n3)CCO2)n1 (centres undefined) | -9.689%
Cn1ncc2ccc(C3CCCN(C(=O)Cc4cccs4)C3)nc21 (centres undefined) | 73.59%
CC(C)(C)c1cn2nc(N3CCCC(Cn4cncn4)C3)sc2n1 (centres undefined) | 16.07%
N#CC1C(=O)Nc2c(cnn2C2CCCC2)C12CCCC2 (centres undefined) | 15.25%
CCN(C(=O)CN1CCC(c2ccccc2)C1)C1CC1 (centres undefined) | 4.674%
CSc1nccc(-c2cccc(-c3ccn(CC4COCCO4)n3)c2)n1 (centres undefined) | -11.46%
Cc1ncc(CN2CCC(CNS(=O)(=O)C3CC3)C2)cn1 (centres undefined) | -9.849%
CN(C)Cc1ccc(C2CCCCN2C(=O)c2cccnn2)cc1 (centres undefined) | -5.621%
CO[C@H]1CN(Cc2nc3ccccc3n2C)C[C@@]12CCCO2 | 116%
CNC(=O)CC1c2cccnc2C(=O)N1Cc1ccccc1 (centres undefined) | 136.6%
COc1ccccc1OCc1nc2cc3c(cc2c(=O)o1)OCCCO3 | -14.32%
O=C(Nc1ccccc1)C1CN(Cc2ccsc2)CC12CCOCC2.O=C(O)C(F)(F)F (centres undefined) | 4.234%
Cc1noc([C@@H](C)NCc2ccc(F)cc2)c1C(=O)O.Cl | -4.042%

SMILES | Percent Effect
Cc1nc(CN(C)C2CCN(CCc3cccs3)C2)no1 (centres undefined) | 100.8%
Cc1ccc(CN2CCc3c(CN4CCCC4)n[nH]c3C2)s1.O=C(O)C(F)(F)F.O=C(O)C(F)(F)F | -6.492%
c1cnc(N2CCCC(c3n[nH]c4ncccc34)C2)nc1 (centres undefined) | 152.2%
COC(=O)C1Cc2nc[nH]c2CN1Cc1ccc(Sc2ncccn2)o1 (centres undefined) | 2.291%
Cn1c(CN2CCN(CC3CC3)CC2)nnc1C1CCC1 | -1.801%
CN1C(=O)CO[C@H](c2ccc(NC(=O)NC(C)(C)C)cc2)[C@H]1CO | -13.32%
CNC(=O)[C@@]12CCO[C@@H]1CCN(S(=O)(=O)c1ccccc1F)C2 | -14.92%
COCC(=O)N1CCCC(C(=O)NCc2cc(CC(C)C)on2)C1 (centres undefined) | 3.91%
O=C(c1noc2c1CCCC2)N1CCCC(c2nccs2)C1 (centres undefined) | 6.202%
CS(=O)(=O)Nc1cccc(CNC(=O)c2cccs2)c1 | 8.71%
CCN(C)c1ncnc2c1CCN(C(=O)[C@H]1CCCO1)CC2 | 4.637%
COCCOCCNC(=O)N1CCc2c(F)ccc(F)c2C1 | -0.5371%
Cc1cccnc1CSCCCNS(C)(=O)=O | -17.43%
Cn1cc(C(=O)NCC2CCN(C(=O)NC3CCCCC3)CC2)cn1 | 90.75%
COc1ccc(O[C@H]2COCCN(C(=O)c3ccno3)C2)cc1 | -10.22%
CC(C)n1ccnc1C1CCN(Cc2ccc(Cl)s2)CC1 | -8.213%
COCCN(Cc1nccs1)C(=O)c1cc(-c2ccc(C)o2)n[nH]1 | -13.35%
CN(Cc1cccnc1)Cc1cncc2c1CCN(c1ccccn1)C2.Cl.Cl.Cl | 98.43%
CC1CCC(NC(=O)Nc2ccc(CC(=O)N(C)C)cc2)CC1 (centres undefined) | 5.136%
COC(=O)[C@@H]1C[C@H](NC(=O)c2cc(=O)[nH]c3ccc(C)cc23)CN1C | 103.5%
Cc1nc(N2CCCC2)nc2c1CCN(C(=O)c1ccoc1C)CC2 | 99.57%
O=C(O)C(F)(F)F.O=C(O)C(F)(F)F.O=C(O)c1cc2c(nc1N1CCCC1)CCN(C1CCOCC1)CC2 | -7.138%
NC1CCN(c2nccn3c(=O)[nH]nc23)CC1 | 124.1%
CCCc1ccc(C(=O)N2CCn3c(nnc3C(C)C)C2)cc1 | 1.679%
O=C(CN1CCc2cncnc2C1)NCCOc1ccccc1 | -0.7298%
O=C(O)C(F)(F)F.O=C(O)C(F)(F)F.c1cc2c(cc1CN1CC[C@H]3CO[C@H](CN4CCCC4)[C@H]3C1)OCO2 | -12.98%

SMILES | Percent Effect
COc1ccccc1CN1CCC(O)(Cn2ccc3ncccc32)CC1 | 82.78%
O=C1CCNC(=O)N1CC(=O)N1CCC1c1ccc(F)cc1 (centres undefined) | 13.18%
O=C(C[C@@H]1COC[C@H]2CN(C(=O)c3ccccn3)C[C@@H]12)N1CCCC1.O=C(O)C(F)(F)F | 106.7%
O=C(O)C(F)(F)F.c1ccc(C[C@H]2CN(C3CCOCC3)CC[C@H]2OCC2CC2)cc1 | -4.378%
Cc1ccc2[nH]c(CN(C)c3cc(CN)nc(C)n3)nc2c1 | -0.384%
CC(C)CS(=O)(=O)N1CCC2(CC1)CCn1c(-c3cnn(C)c3)cnc12 | 2.953%
CN(Cc1ccc([S+](C)[O-])cc1)c1ccccn1 (centres undefined) | -21.98%
Cc1cccnc1CN1CC[C@H](Oc2cccc(F)c2)[C@@](C)(O)C1 | 112.2%
Cc1ccn(-c2ccccc2NCc2scnc2C)n1 | -9.292%
CCC(CO)N(Cc1cccs1)C(=O)CNS(=O)(=O)c1cccs1 (centres undefined) | 5.395%
CN(C)Cc1cnc2n1CCN(C(=O)Cc1ccsc1)CC2.O=C(O)C(F)(F)F | -7.652%
Cn1cc(CN2CC[C@@H](NS(C)(=O)=O)[C@@H]2Cc2cccnc2)cn1.O=C(O)C(F)(F)F.O=C(O)C(F)(F)F | 0.0713%
O=C(Nc1nc2c(s1)CCC2)NC1CCCC1 | 91.02%
Cc1cc(N2CCOC(C)(C(=O)N(C)C)C2)ncn1 (centres undefined) | 147.4%
CCCN1CCc2nc(SCc3ccccc3)[nH]c(=O)c2C1 | 19.11%
Cc1cnn(CC2CCCCN2CC(=O)Nc2nncs2)c1 (centres undefined) | -7.053%
Cc1c(C(=O)N2CCCC(n3cncn3)C2)cnn1C (centres undefined) | 111.3%
CCCn1nnnc1CSCc1cn2c(C)cccc2n1 | 8.521%
CC(C)c1cc(C(=O)NCC2CCCN(c3ncccn3)C2)n(C)n1 (centres undefined) | 135%
CC(C)C[C@H](N)C(=O)N1CCSc2ccccc2C1.Cl | 104.5%
CC(C)(CNC(=O)C1(c2cccc(Br)c2)CCOCC1)C(=O)O | -13.82%
CC(C)c1ccn(C2(C(=O)O)CCN(c3ccncc3F)CC2)n1 | -3.994%
O=C(c1ncn2c1CNS(=O)(=O)c1ccccc1-2)N1CCCCCC1 | -12.52%
CC(C)Cc1noc(CC2CCS(=O)(=O)C2)n1 (centres undefined) | -7.316%
CCC(CC)C(=O)N1CCC2(C1)CN(c1ccccc1)C(=O)CN2C.O=C(O)C(F)(F)F (centres undefined) | -2.96%
CCCC(=O)NCCc1nc2cc(-c3ccc(OC)cc3)ncn2n1 | 102.6%

SMILES | Percent Effect
O=S(=O)(C1CC1)N1CCOC2(CCCN(c3ccccc3)C2)C1 (centres undefined) | -6.387%
Cc1cc(N(C)Cc2c(C)noc2C)n2nc(C)c(C)c2n1 | -2.032%
CCCn1nc2c(cc1=O)CN(Cc1ncc(C(C)(C)C)o1)CC2 | 7.183%
CN1Cc2ccccc2CC2(CCN(c3ncc(F)cn3)CC2)C1=O | -14.24%
Cc1ccc(CNC(=O)c2oc3ccccc3c2CN(C)C)n1C | -0.2654%
O=C(Nc1cccc(CN2CCC(CO)CC2)c1)c1cc(Cl)c[nH]1 | 101.9%
CCN1CCN(c2ncnc3c2CCN(C(=O)C2CC2)C3)CC1 | -21.72%
CCCNC(=O)N1CCC(Oc2cc(C)ccc2F)(C(=O)O)CC1 | -9.891%
COc1ncc(C2(O)CCN(Cc3cccc(F)c3F)CC2)c(OC)n1.Cl | 130.5%
CCCc1n[nH]c(C2CN(CCNC3CCCCC3)CCO2)n1 (centres undefined) | 8.814%
COCCC(C)NC(=O)N1CCSC(C)(C)C1 (centres undefined) | -17.32%
c1cnn(Cc2nnc(C3CCN(C4CCOCC4)CC3)n2C2CC2)c1 | -3.51%
CCCN1CCC(CC(=O)N2CCC(C(O)c3nccn3C)CC2)CC1 (centres undefined) | 109.9%
NC(=O)c1c(NC(=O)C2CCCO2)sc2c1CCc1ccccc1-2 (centres undefined) | 117%
O=C(c1nc(=O)[nH]c2ccccc12)N1CCCC(CC2CC2)(C(=O)O)C1 (centres undefined) | -2.768%
C[C@H]1CC[C@H](C(=O)N2CCC(n3cc(C4(O)CCCC4)nn3)CC2)CC1 | 3.706%
Cc1cc(CN(C)Cc2cnc3c(c2)c(C)nn3C)no1 | -2.389%
CCCN1CCCC2(CCN(c3nc(C)nc4ccsc34)C2)C1=O (centres undefined) | -5.221%
CC(C)CN1CCCC2(CCN(C(=O)c3cnccn3)C2)C1 (centres undefined) | -16.61%
CC(O)CN1CCC(CNCc2cccc(C(N)=O)c2)CC1 (centres undefined) | 1.784%
CCn1cc(NC(=O)C2CCN(CC(=O)NC(C)(C)CC)CC2)cn1 | 91.29%
CCn1cnnc1C1CCN(C(=O)c2cccc3c2ccn3C)CC1 | 4.279%
CCC(C)(C)NC(=O)Cn1cc(C(N)=O)c(-c2ccccc2)n1 | -8.057%
CC(=O)Nc1ccsc1C(=O)N1CC[C@@H]2CC[C@H](C1)N2C | -9.655%
CCN1CC(C(=O)N2CCc3cc(C(=O)N(C)C)n(C)c3C2)CCC1=O (centres undefined) | 22.54%
Cc1nn(C)cc1C1=NS(=O)(=O)N(C)C(C(=O)Nc2ccc(Cl)cc2)=C1 | 140.7%
